Whole data set: some 35,000 sequences, median “fluorescence intensity (a.u.)” near 10,000, cut for the highest 2% near 52,000. The sample as a whole holds a higher share of the highest values than the screen did.
Biological target: T1, OsWOX13 (Oryza sativa, UniProt Q5QMM3 1-267)
T1 sequence: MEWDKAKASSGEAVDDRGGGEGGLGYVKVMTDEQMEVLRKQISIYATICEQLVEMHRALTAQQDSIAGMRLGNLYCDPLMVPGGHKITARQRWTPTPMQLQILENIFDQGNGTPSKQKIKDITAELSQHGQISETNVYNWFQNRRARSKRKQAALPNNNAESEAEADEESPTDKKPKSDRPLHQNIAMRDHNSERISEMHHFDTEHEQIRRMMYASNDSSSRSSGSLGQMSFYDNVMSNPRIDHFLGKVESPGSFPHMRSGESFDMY
Assay: protein-binding microarray (RPBM); PBS, 2% BSA, 51.3 ng/ul salmon testes DNA, 50 uM zinc acetate, 200 nM TF, 25 C, 1 h; high values mean tight binding
Details: protein: recombinant; tags: N-terminal polyhistidine and DsRed monomer fusion (pET32a); label: CyDye5-dUTP incorporated in the synthesized complementary strand; 3' TTTTT single-stranded linker to array surface; dsDNA, one strand shown
Procedure, shortened: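 Binding signal is defined as the fluorescence intensity of each feature in arbitrary units, read on an Axon 4000B scanner. Transcription factors with N-terminal polyhistidine and DsRed fusions came from E. coli BL21-CodonPlus and were purified on Ni–NTA. They were incubated at 200 nM for 1 h at 25 °C on a custom Agilent array that had been made double-stranded with Cy5-dUTP, with 50 µM zinc acetate present, and the array was washed.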

| Sequence | binding signal |
| --- | --- |
| TTGGTGATATTGATGGAGCATGTTTTATTTGATAGAATAGCGGAGTCACCTAGTGCAG | 3390 fluorescence intensity (a.u.) |
| GGGAAGGCGGCGATTGATTTGATTTGACCAAGATTGGTCGCGGAGTCACCTAGTGCAG | 28700 fluorescence intensity (a.u.) |
| TTCAATTGATGTTCTTGCTTGCAAGTTGCAACGAGATTTGCGGAGTCACCTAGTGCAG | 7920 fluorescence intensity (a.u.) |
| ATTATTAATTTAATAGTATTGTAGTGATTCAGAGTACTAGCGGAGTCACCTAGTGCAG | 19200 fluorescence intensity (a.u.) |
| CGTTGATTATTGCGATCGAAACCGTCTCATATAATTTTGCCGGAGTCACCTAGTGCAG | 52500 fluorescence intensity (a.u.) |
| ATTAACCATAACCTAATTTGGATAAGCCGACATGGATCGGCGGAGTCACCTAGTGCAG | 8230 fluorescence intensity (a.u.) |
| TTATACATCCAAATTTGATTGTTGCGTGCTTATTTTGTTGCGGAGTCACCTAGTGCAG | 13700 fluorescence intensity (a.u.) |
| GTTTGATTGCTTAATTAATTTCCAAATGCGCAATCATGCACGGAGTCACCTAGTGCAG | 64800 fluorescence intensity (a.u.) |
| TTAAAATAATTGACAAGATAGATTAATATTTGGTATATCACGGAGTCACCTAGTGCAG | 26400 fluorescence intensity (a.u.) |
| GCTTAATTGGTTAGTGGACTAGTATATAGTAGTACTGTATCGGAGTCACCTAGTGCAG | 46500 fluorescence intensity (a.u.) |
| TCCTAATTAATGTTAGAAATTTTCCTAATTAATGCTAGAACGGAGTCACCTAGTGCAG | 28600 fluorescence intensity (a.u.) |
| CGCTAAAATTAAAAGTTTGATTGAAATTAGAACGATGTAACGGAGTCACCTAGTGCAG | 30300 fluorescence intensity (a.u.) |
| TAAATTGACATGATTAATTGAAACCACGCCATTCAGCAATCGGAGTCACCTAGTGCAG | 65500 fluorescence intensity (a.u.) |
| ATTATTTGTGATTTGATTGCTAGTGATTTGAACTAATGGCCGGAGTCACCTAGTGCAG | 64300 fluorescence intensity (a.u.) |
| AATTATTTAAATCAATGTAACTCAAAAGTTAATAAACGTGCGGAGTCACCTAGTGCAG | 13100 fluorescence intensity (a.u.) |
| TATAAATATAATTTATCCAAAGAGCATTTATAAGGACTTCCGGAGTCACCTAGTGCAG | 4240 fluorescence intensity (a.u.) |
| AAATCAATCTGATGGGCCGAATTGGAGGCCCATATCCGTGCGGAGTCACCTAGTGCAG | 8660 fluorescence intensity (a.u.) |
| TTTGCCGCTGAGTAATTAAATTGTCTACTTACAAATCCTCCGGAGTCACCTAGTGCAG | 3590 fluorescence intensity (a.u.) |
| TAGATAGATAGATAGATATAGTTGGTGTGTTTGACCCTAGCGGAGTCACCTAGTGCAG | 36400 fluorescence intensity (a.u.) |
| AACAAATAAATTACTATTAGAGTAGGATGTTCGGCAAAGTCGGAGTCACCTAGTGCAG | 7390 fluorescence intensity (a.u.) |
| TTCCGGCCTAGATTGAATCTGGGTTTAACCGTAAGAGTCCCGGAGTCACCTAGTGCAG | 6260 fluorescence intensity (a.u.) |

| Sequence | binding signal |
| --- | --- |
| AATGGGAACTAATGGGCCGGATTGACTACTTTGCTACATTCGGAGTCACCTAGTGCAG | 3240 fluorescence intensity (a.u.) |
| AAGATTTGTCTCATAAATTAGTCGCAATATGTGTAATTAGCGGAGTCACCTAGTGCAG | 7560 fluorescence intensity (a.u.) |
| GTTTGTTAATTATTCACTAATCTCTAGTACTATAGTTGTACGGAGTCACCTAGTGCAG | 17100 fluorescence intensity (a.u.) |
| CTAAATTGAATCTATCCACTTTGCCTCCTAAACTCACCCCCGGAGTCACCTAGTGCAG | 54600 fluorescence intensity (a.u.) |
| GAAGTTGATTATGAGCTCTTGGATCTTTTGGCAGGTGCAACGGAGTCACCTAGTGCAG | 19400 fluorescence intensity (a.u.) |
| CTTAATAACTTTCTCGGATTTAATGTGTGACTCACCATTCCGGAGTCACCTAGTGCAG | 3340 fluorescence intensity (a.u.) |
| GAACTAGCTTAATTAAACCACAATTAGAATATATGTAGGACGGAGTCACCTAGTGCAG | 3750 fluorescence intensity (a.u.) |
| ATAATCCCTTGCGATTTATATTGAATTAATAGTTCTTGTTCGGAGTCACCTAGTGCAG | 65000 fluorescence intensity (a.u.) |
| AGACTATTTACAAAACTAATTACATAAATGAAAGCTAACTCGGAGTCACCTAGTGCAG | 5260 fluorescence intensity (a.u.) |
| ATATAGATTTACGTTGGATTTATACTGATTCTAACCAAATCGGAGTCACCTAGTGCAG | 13600 fluorescence intensity (a.u.) |
| TCCAGGTGATGGTAATGATATTGACATGCCCTCATCTAGTCGGAGTCACCTAGTGCAG | 3770 fluorescence intensity (a.u.) |
| TTAAATTGGATCTGATTGATTTGTTTAAGGAAACCACCGGCGGAGTCACCTAGTGCAG | 54600 fluorescence intensity (a.u.) |
| CGTTTCTGATTTGATTCTTCCAAATTTTGGGTTCCTGATTCGGAGTCACCTAGTGCAG | 24800 fluorescence intensity (a.u.) |
| AGCCTAATTAATCCATAATTAACATATGTTTACTGTAGCACGGAGTCACCTAGTGCAG | 53000 fluorescence intensity (a.u.) |
| CTTGAGATGATTAGACTCCTAATGTAGCTCATGATTATATCGGAGTCACCTAGTGCAG | 14400 fluorescence intensity (a.u.) |
| ATAAAATAAATGATAATTACATAAATTTCTTTAAATAAGACGGAGTCACCTAGTGCAG | 10900 fluorescence intensity (a.u.) |
| ACTAATGACGGATTAATTAGGCTTAATAAATTCGTCTCGCCGGAGTCACCTAGTGCAG | 51500 fluorescence intensity (a.u.) |
| TCTCATCAATTGAATGGATATTATATTTTAATGTGTTCAGCGGAGTCACCTAGTGCAG | 8660 fluorescence intensity (a.u.) |
| TGATCTGATTGAACAGTCAATCACAGATTCACAGTAGGACCGGAGTCACCTAGTGCAG | 62500 fluorescence intensity (a.u.) |
| ACATTAACAAACTCTATCTTAACATTTAGATGCAAGAGCCCGGAGTCACCTAGTGCAG | 3790 fluorescence intensity (a.u.) |
| TTGACTGATTGCACGTCCAACCATAATTTCTTTTCGTCCACGGAGTCACCTAGTGCAG | 58600 fluorescence intensity (a.u.) |
